Screening results as filed in PubChem.
esBAF inh – inhibitors of esBAF chromatin remodeling in mouse ES cells | Bmi1-luciferase knock-in reporter, 24 h; 100% = twice the neutral-well signal | reporter increase, % at 12.5 µM | 2% of 350,000 active; in the data active = activation above about 40%;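 note: 0% = median of the plate's neutral control wells and 100% = double that signal; a rise in the Bmi1 reporter signal indicates esBAF inhibition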
Gli-Sufu block – Gli-Sufu pathway antagonism. Sufu-KO-LIGHT fibroblasts, Gli luciferase reporter luminescence. inhibition, % at 5 µM. 0.74% of 340,000 active;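 active = inhibition above about 55%, limit read from the data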;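 note: 0% = DMSO-treated cells and 100% = wells with medium but no cells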
Jurkat NFkB inh – lowers PMA/ionomycin-induced NF-kB signal in Jurkat cells. 0.53% of 330,000 active. PMA/ionomycin-induced NF-kB luciferase reporter, luminescence. inhibition, % at 4 µM. AID 435003; in the data active = inhibition above about 50%
697 NFkB inh – inhibitors of the PMA/ionomycin-induced NF-kB reporter in 697 B cells; 697 B-cell NF-kB luciferase reporter, 16 h; inhibition, % at 4 µM; 0.33% of 330,000 active; AID 435022; in the data active = inhibition above about 35%
SMARCA2 act – SMARCA2 function activation, primary screen | MG213 cells, MMTV-luciferase reporter, dexamethasone, overnight | activation, % at 9.1 µM | 1% of 370,000 active; in the data active = activation above about 7.8%;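 note: 0% = vehicle wells and 100% = reference activator wells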
* hit, by the source's call; · = no result given. Compounds with a hit are over-represented: about 3.3% of the library has one in this group of screens.

SMILES	esBAF inh	Gli-Sufu block	Jurkat NFkB inh	697 NFkB inh	SMARCA2 act
CC(=O)Nc1ccccc1C(=O)C(=O)Nc1ccc(C)c(C)c1	33	-71	-54	-15	2
CCOC(=O)c1c(C)[nH]c(N=Nc2ccccc2C)c1C	48*	-60	-43	-56	2
C[C@H]1CN([C@@H](C)CO)C(=O)Cc2cc(NC(=O)Cc3ccccc3)ccc2O[C@@H]1CN(C)Cc1ccc(C(F)(F)F)cc1	-6	·	·	·	·
Cc1ccc(/C=C2\CCC(C3CCCC3)C2=O)cc1 (stereo not drawn)	·	-20	-68	-99	1
C[C@@H]1CN([C@H](C)CO)S(=O)(=O)c2ccc(-c3cccc(C#N)c3)cc2O[C@H]1CN(C)C(=O)C1CC1	-1	·	·	·	·
CN(C)c1ccc(NC(=O)c2ccc(Cn3cc([N+](=O)[O-])cn3)cc2)cc1	57*	-23	-14	-10	4
CN1C(=O)c2cc(NC(=O)c3ccc(Cl)cc3)ccc2OC[C@@H]2O[C@@H](CC(=O)O)CC[C@@H]21	1	·	·	·	·
Cc1cccc(Nc2nc(-c3cccs3)cs2)n1	50*	-31	-142	-138	0
COc1ccc(C2CC(c3ccccc3)=NN2C(=O)c2cccs2)cc1 (stereo not drawn)	47*	-20	-26	-42	6
O=C(CO/N=C/c1ccc(Cl)cc1Cl)NNC(=O)c1cccc(Cl)c1	1	0	-29	5	-3
NNCCc1ccccc1	63*	-6	-26	-20	2
CN(C(=O)c1ccco1)c1nnc(-c2ccc(F)cc2)s1	58*	-77	-33	-97	6
COc1cccc(NC2SC(=O)N(c3ccccc3)C2=O)c1 (stereo not drawn)	59*	-5	-44	-34	8.0*
C[C@H]1CN([C@@H](C)CO)C(=O)CCCn2cc(nn2)CO[C@H]1CN(C)C(=O)c1ccc2ccn(C)c2c1	3	·	·	·	·
Cc1cc(C)n(-c2ccc(C(=O)Nc3nc4ccccc4s3)cc2)n1	44*	6	-83	-173	7
COc1ccccc1/C=C/C(=O)Nc1ccc2c(c1)OCCO2	·	-41	-29	-190	7
O=C(NCC[C@H]1CC[C@H](NC(=O)Nc2cc(F)ccc2F)[C@H](CO)O1)Nc1ccc(Cl)cc1	43*	·	·	·	·
CCOC(=O)c1ccc(-c2ccc3c(c2)CCC3)nc1C	38	-92	-119	-183	7.9*
O=C(Nc1ccc(-c2ccc(N3CCCCC3)nn2)cc1)c1ccco1	60*	-2	-71	-103	1
COc1cc2nc(NC(=O)c3ccccc3)[nH]c(=O)c2cc1OC	-7	0	-15	4	-4
C[C@@H]1CCCCO[C@H](CN(C)C(=O)C2CCCCC2)[C@H](C)CN([C@@H](C)CO)C(=O)c2cc(NC(=O)C3CCCCC3)ccc2O1	-2	·	·	·	·
CCCN(C)C[C@H]1Oc2ncc(Br)cc2C(=O)N([C@H](C)CO)C[C@H]1C	-2	·	·	·	·
CCCC(=O)Nc1ccc2c(c1)C(=O)N(C)C[C@H](OC)[C@@H](C)CN(CC1CCCC1)[C@H](C)CO2	-3	·	·	·	·
CCOc1ccccc1NC(=O)Nc1ccc2c(c1)CCC2	48*	-48	-28	-31	1
Cc1noc(C)c1S(=O)(=O)N(C)C[C@H]1Oc2ccc(NS(=O)(=O)c3ccc(Cl)cc3)cc2CC(=O)N([C@@H](C)CO)C[C@@H]1C	-6	·	·	·	·
SMILES	esBAF inh	Gli-Sufu block	Jurkat NFkB inh	697 NFkB inh	SMARCA2 act
O=C(Nc1ccc(F)cc1)NC1CCCCCCC1	59*	-54	-40	-46	6
O=C(Nc1ccc(OCc2ccccc2)cc1)c1cccs1	68*	-59	-75	-78	1
O=c1cc(COc2ccc(Cl)c(Cl)c2)nc2sccn12	45*	-42	-52	-45	4
O=C(Nc1cc2c(cc1Cl)OCCO2)c1ccco1	36	-57	-42	-39	4
CCSC1=NCCN1C(=O)Cc1ccc(-c2ccccc2)cc1	·	-8	12	-8	-3
Cc1nc(C(=O)Nc2ccccc2)sc1C(=O)Nc1ccccc1	54*	-32	-52	-54	2
S=C(Nc1cccc2ccccc12)NC1CCCCC1	57*	3	-40	-35	-1
C[C@@H]1CN([C@H](C)CO)C(=O)c2cc(NS(C)(=O)=O)ccc2O[C@@H](C)CCCCO[C@@H]1CN(C)S(=O)(=O)c1ccccc1	-2	·	·	·	·
COc1ccc(-c2cc(C(F)(F)F)nc(SCC(N)=O)n2)cc1	51*	2	-12	-18	-2
CCOc1ccc(S(=O)(=O)c2c(C(=O)c3ccc(C)cc3)cnc3cc4c(cc23)OCCO4)cc1	·	5	9	-8	-4
CC(C)CC#Cc1cnc2c(c1)C(=O)N([C@H](C)CO)C[C@H](C)[C@@H](CN(C)Cc1cncnc1)O2	0	·	·	·	·
CC(=O)N=c1c(C#N)cc2c(=O)n3ccccc3nc2n1Cc1ccccc1	-5	5	-2	-6	8.3*
C[C@H](CO)N1C[C@H](C)[C@@H](CN(C)S(=O)(=O)c2ccc(Cl)cc2)Oc2ccc(N(C)C)cc2CC1=O	6	·	·	·	·
CC(C)(C)CC(C)(C)c1ccc(OCCOCC[N+](C)(C)Cc2ccccc2)cc1	-50	66*	13	9	-8
O=[N+]([O-])c1cc(-c2nnc(C34CC5CC(CC(C5)C3)C4)o2)cc([N+](=O)[O-])c1	-3	26	-4	16	1
CC1CCCN(C(=O)c2cc3c(=O)n4ccccc4nc3s2)C1 (stereo not drawn)	62*	-49	-76	-50	3
Cc1cc(C)nc(Nc2n[nH]c(-c3ccccc3Br)n2)n1	44*	-25	-16	8	1
C[C@@H]1CN([C@@H](C)CO)C(=O)c2cc(NC(=O)c3ccncc3)ccc2O[C@@H](C)CCCCO[C@@H]1CN(C)S(=O)(=O)c1ccc(F)cc1	-8	·	·	·	·
CCc1ccc(-c2csc(-c3c[nH]c4ccccc34)n2)cc1	66*	-81	-56	-85	1
c1ccc(Nc2nnc(SCc3cccc4ccccc34)s2)cc1	18	3	-6	-31	1
O=C(Nc1cnn(Cc2c(Cl)cccc2Cl)c1)c1ccc([N+](=O)[O-])cc1	73*	-24	-29	-26	-2
O=c1c2ccccc2oc2c1ccc1ccccc12	72*	-39	·	-93	·
O=C(C[C@@H]1C[C@H]2c3cc(NS(=O)(=O)c4ccc(F)cc4)ccc3O[C@H]2[C@@H](CO)O1)N1CCCCC1	3	·	·	·	·
COc1ccc(-c2cc3nc4n(c(=O)c3s2)CCC4)cc1	-67	24	-25	-117	4
CC1CCC(NC(=O)c2cc3ccccc3cc2O)CC1 (stereo not drawn)	77*	-69	-85	-48	3
SMILES	esBAF inh	Gli-Sufu block	Jurkat NFkB inh	697 NFkB inh	SMARCA2 act
CN(c1ccc(C(=O)N2CCOCC2)cc1[N+](=O)[O-])C1CCCCC1	57*	-36	-18	-20	3
C[C@@H]1CCCCO[C@H](CN(C)C(=O)c2ccccc2)[C@@H](C)CN([C@@H](C)CO)C(=O)c2cc(NC(=O)c3ccncc3)ccc2O1	4	·	·	·	·
COC(=O)Cn1c2ccc(Cl)cc2c2nc(C)sc21	·	10	-5	15	-3
Cc1ccc2nc(NC(=O)c3ccccn3)sc2c1	-80	78*	34	-126	-9
Cc1c(C=NNc2ccccc2)[nH]c(=O)[nH]c1=O	·	8	·	·	-2
O=C(C[C@@H]1C[C@H]2c3cc(NS(=O)(=O)c4ccc(F)cc4)ccc3O[C@H]2[C@H](CO)O1)NCc1cccc(F)c1	19	·	·	·	·
O=C1C(=Cc2ccccn2)CCc2ccccc21	64*	·	·	·	7
Cc1cc(C)c2nc(N3CCCC(C(=O)NCCCN4CCOCC4)C3)sc2c1 (stereo not drawn)	·	-15	-19	-34	-2
Nc1c(C(=O)N2CCCC2)sc2nc(-c3ccccc3)ccc12	69*	-63	-52	-43	6
O=C(O)c1cnn(-c2nc(-c3ccc(Cl)cc3)cs2)c1C(F)(F)F	76*	-41	-8	-89	1
